From PubChem BioAssay (NCATS)
Results filed as inconclusive are left out. Active and inactive are the calls of the source. The call rests on the fitted dose curve; in most records, active means well fitted cell-killing curve with a large enough effect; inconclusive means small, poorly fitted or top-dose-only effect, or effect the other way; inactive means no such curve, though single readings can be large or run the other way.

How the values were obtained:
[1] = Quantitative High-Throughput drug screen in 47 multiple myeloma cell lines against the NCATS MIPE library collection: OCIMY5_PLB cell viability assay (AID 1918988); further: nearly all actives have a fitted effect of over 65% in size
Outline: (§1)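 500 cells/well; MIPE 4.0 drugs pin-transferred; 48 h, 37C, 5% CO2. CellTiter-Glo, 5 min RT, luminescence. Controls: DMSO 100%, media 0%.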

[2] = Quantitative High-Throughput drug screen in 47 multiple myeloma cell lines against the NCATS MIPE library collection: XG6_PLB cell viability assay (AID 1919865); further: nearly all actives have a fitted effect of over 40% in size
Outline: as §1

[3] = Quantitative High-Throughput drug screen in 47 multiple myeloma cell lines against the NCATS MIPE library collection: VP6_DJ cell viability assay (AID 1919867); further: nearly all actives have a fitted effect of over 40% in size
Outline: as §1

[4] = Quantitative High-Throughput drug screen in 47 multiple myeloma cell lines against the NCATS MIPE library collection: PE2_PLB cell viability assay (AID 1919869); further: nearly all actives have a fitted effect of over 35% in size
Outline: as §1

[5] = Quantitative High-Throughput drug screen in 47 multiple myeloma cell lines against the NCATS MIPE library collection: PCM6_Riken cell viability assay (AID 1919870); further: nearly all actives have a fitted effect of over 30% in size
Outline: as §1

[6] = Quantitative High-Throughput drug screen in 47 multiple myeloma cell lines against the NCATS MIPE library collection: RPMI8226_ATCC cell viability assay (AID 1919871); further: nearly all actives have a fitted effect of over 30% in size
Outline: as §1

[7] = Quantitative High-Throughput drug screen in 47 multiple myeloma cell lines against the NCATS MIPE library collection: KMS28BM_JCRB cell viability assay (AID 1919874); further: nearly all actives have a fitted effect of over 35% in size
Outline: as §1

[8] = Quantitative High-Throughput drug screen in 47 multiple myeloma cell lines against the NCATS MIPE library collection: KMS11_JCRBsus cell viability assay (AID 1919873); further: nearly all actives have a fitted effect of over 50% in size
Outline: as §1

[9] = Quantitative High-Throughput drug screen in 47 multiple myeloma cell lines against the NCATS MIPE library collection: OCIMY7_PLB cell viability assay (AID 1918987); conditions: OCI-MY7 myeloma viability, CellTiter-Glo ATP, 48 h; viability (% of DMSO): at 45.8 µM (top of the series); further: nearly all actives have a fitted effect of over 65% in size
Outline: as §1

[10] = Quantitative High-Throughput drug screen in 47 multiple myeloma cell lines against the NCATS MIPE library collection: SKMM1_PLB cell viability assay (AID 1919863); conditions: SKMM1 myeloma viability, CellTiter-Glo ATP, 48 h; viability: stronger effect = lower value; further: nearly all actives have a fitted effect of over 35% in size
Outline: as §1

[11] = Quantitative High-Throughput drug screen in 47 multiple myeloma cell lines against the NCATS MIPE library collection: KMS34_JCRB cell viability assay (AID 1918985); further: nearly all actives have a fitted effect of over 40% in size
Outline: as §1

[12] = Quantitative High-Throughput drug screen in 47 multiple myeloma cell lines against the NCATS MIPE library collection: OPM1_PLB cell viability assay (AID 1918989); further: nearly all actives have a fitted effect of over 40% in size
Outline: as §1

[13] = Quantitative High-Throughput drug screen in 47 multiple myeloma cell lines against the NCATS MIPE library collection: U266_ATCC cell viability assay (AID 1919864); further: nearly all actives have a fitted effect of over 35% in size
Outline: as §1

[14] = Quantitative High-Throughput drug screen in 47 multiple myeloma cell lines against the NCATS MIPE library collection: UTMC2_PLB cell viability assay (AID 1919868); conditions: CellTiter-Glo ATP luminescence, 48 h; viability (% of DMSO control): at 45.8 µM (top of the series); further: nearly all actives have a fitted effect of over 55% in size
Outline: as §1

[15] = Quantitative High-Throughput drug screen in 47 multiple myeloma cell lines against the NCATS MIPE library collection: L363_DSMZ cell viability assay (AID 1918984); conditions: L363 myeloma viability, CellTiter-Glo ATP luminescence, 48 h; viability (% of control): at 45.8 µM (top of the series); further: nearly all actives have a fitted effect of over 40% in size
Outline: as §1

[16] = Quantitative High-Throughput drug screen in 47 multiple myeloma cell lines against the NCATS MIPE library collection: XG1_PLB cell viability assay (AID 1919866); further: nearly all actives have a fitted effect of over 35% in size
Outline: as §1

[17] = Quantitative High-Throughput drug screen in 47 multiple myeloma cell lines against the NCATS MIPE library collection: OPM2_DSMZ cell viability assay (AID 1919872); further: nearly all actives have a fitted effect of over 30% in size
Outline: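 Primary qHTS used for cherry-picking: cells at 500/well, library compounds for 48 h (37C, 5% CO2), luminescent ATP assay.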

Measured: Potency
Potency means the concentration at half of the fitted maximal effect.

Cc1cccc2c1CC[C@H](CN1CCC(c3c(Cl)cccc3Cl)CC1)C[C@@H]2O
active: [1] 2.64 µM | [2] 20.9 µM | [3] 14.8 µM | [4] 20.9 µM | [5] 18.7 µM | [6] 16.6 µM | [7] 14.8 µM

O=c1cc(-c2ccc(O)c(O)c2)oc2cc(O)cc(O)c12
inactive: [6] | [8] | [7]
active: [2] 14.8 µM | [3] 11.8 µM

C=CC(=O)Nc1cccc(Sc2nc(Nc3ccc(N4CCN(C)CC4)cc3)ncc2Cl)c1
active: [9] 0.743 µM | [10] 37.2 µM | [2] 0.526 µM

CO[C@@H]1C(N(C)C(=O)c2ccccc2)C[C@H]2O[C@]1(C)n1c3ccccc3c3c4c(c5c6ccccc6n2c5c31)C(=O)NC4=O (some centres not stated)
active: [11] 3.32 µM | [9] 0.935 µM | [1] 5.26 µM | [12] 4.18 µM | [10] 11.8 µM | [13] 13.2 µM | [14] 2.64 µM | [4] 3.72 µM | [6] 5.26 µM

NS(=O)(=O)c1ccc(Nc2nc(OCC3CCCCC3)c3[nH]cnc3n2)cc1
inactive: [6]
active: [15] 20.9 µM | [9] 13.2 µM | [1] 23.5 µM | [12] 20.9 µM | [13] 20.9 µM | [2] 2.96 µM | [16] 2.64 µM | [3] 16.6 µM | [14] 11.8 µM | [4] 16.6 µM | [5] 10.5 µM

CCC(c1ccc(O)cc1)C(CC)c1ccc(O)cc1 (configuration not stated)
inactive: [15] | [3] | [4] | [6] | [17]
active: [1] 3.32 µM | [13] 3.32 µM | [2] 0.833 µM

CC=C(C(=CC)c1ccc(O)cc1)c1ccc(O)cc1
active: [15] 13.2 µM | [1] 16.6 µM | [2] 18.7 µM | [16] 16.6 µM | [3] 18.7 µM | [4] 20.9 µM | [5] 20.9 µM | [17] 18.7 µM

CC(=O)O[C@]1(C(C)=O)CC[C@H]2[C@@H]3C=C(Cl)C4=CC(=O)[C@@H]5C[C@H]5[C@]4(C)[C@@H]3CC[C@@]21C
inactive: [17] | [8] | [7]
active: [9] 9.35 µM | [1] 23.5 µM | [13] 8.33 µM | [2] 4.18 µM | [16] 7.43 µM | [3] 7.43 µM | [4] 11.8 µM | [6] 20.9 µM

CC(C)(OCc1nn(Cc2ccccc2)c2ccccc12)C(=O)O
inactive: [11] | [12] | [4] | [5] | [6] | [17] | [8]

O=C1NC(=O)C(=Cc2ccc(-c3ccc(F)cc3O)o2)S1
inactive: [13] | [7]
active: [15] 0.833 µM | [9] 3.72 µM | [12] 14.8 µM | [2] 2.35 µM | [3] 2.96 µM | [4] 7.43 µM | [6] 9.35 µM

COc1cc2nccc(Oc3ccc(NC(=O)Nc4cc(C)on4)c(Cl)c3)c2cc1OC
active: [11] 4.18 µM | [1] 16.6 µM | [12] 20.9 µM | [13] 20.9 µM | [2] 0.118 µM | [16] 1.66 µM | [6] 23.5 µM | [8] 20.9 µM

Cc1ccc(C(=O)N(CCCN)[C@@H](c2oc3cc(Cl)ccc3c(=O)c2Cc2ccccc2)C(C)C)cc1
active: [13] 20.9 µM | [5] 9.35 µM
inactive: [11] | [1] | [8]
